Screening results deposited in PubChem BioAssay by National Center for Advancing Translational Sciences (NCATS).
Sampled rows, rich in hits. Any-hit rate of the full collection: about 0.81%.
TRPML1 inh – inhibitors of human TRPML1 channel; TRPML1-inducible cells, Ca2+ dye fluorescence, FDSS; active compounds read low; inhibition of EC80 agonist-evoked calcium signal; activity change, negative = inhibition, % (test concentration not listed); hit rate 0.02% among 390,000; AID 624415; in the data active means activity change below about -50%; inconclusive means between about -30% and that limit;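 further: stimulus is agonist 54-4 at its EC80 concentration; on the % scale 0 is the no-effect control and ±100 the full control effect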
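Calcium fluorescence in TRPML1-DL cells induced overnight with Tet: a 110 s read after compound pin addition, then a 110 s antagonist read after challenge with 54-4 at 4 uM final (EC80).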
TRHR enhancer – TRH receptor (human) allosteric enhancement | P34981 | TRHR cells, fluo-8 calcium fluorescence, EC20 TRH enhancement | enhancement, % at 2 µM | hit rate 0.66% among 360,000; in the data active means enhancement above about 30%; further: 0% is about no effect
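TRHR-expressing cells loaded with fluo-8 calcium dye were read kinetically (ex 480/em 530) during compound addition, then stimulated with an EC20 of TRH (10 nM final). Enhancement of the Gq-mediated intracellular calcium response was scored.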
TRPML1 agonist – activates the human TRPML1 channel; Q9GZU1; TRPML1-expressing cells, Ca2+ dye fluorescence, FDSS; activation, % (test concentration not listed); hit rate 0.12% among 410,000; AID 624414; in the data active means activation above about 50%; inconclusive means mostly about 30% to 49%; further: 0% is about no effect
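TRPML1-DL cells, Tet-induced overnight (~16 h, 37 degrees C), loaded 45-90 min at room temperature with Ca8 no-wash calcium dye plus quencher. FDSS fluorescence: 10 s baseline, compound pin-transfer, 110 s agonist read, then EC80 54-4 (4uM final) and 110 s antagonist read.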
TRHR ag – agonists of human TRH receptor | P34981 | TRHR cells, calcium flux fluo-8, FDSS agonist mode | activation, % at 2 µM | hit rate 0.18% among 360,000; in the data active means activation above about 30%; further: 0% is about no effect
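Read-out: compound-evoked intracellular calcium rise in TRHR cells, fluo-8 dye, kinetic FDSS fluorescence at 1 s/cycle following a 10-cycle baseline. Cells cultured overnight before dye loading (30 min–1.5 h, RT).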
TSG101-PTAP inh – blocks PTAP/TSG101 interaction to inhibit HIV-1 budding. Fluorescence polarization, FITC-PTAP peptide / Tsg101 binding. Potency, µM (top dose mostly 115 µM), inactives show top-dose activity change, negative = inhibition, actives largely listed as inhibitors. 340,000 tested, under 10 active; active means well fitted inhibition curve with a large enough effect in the main read-out, with a control signal flat, not every such curve was filed as active; inconclusive means small, poorly fitted or top-dose-only effect, or effect the other way, or a change in a side signal; inactive means no such curve, though single readings can be large or run the other way; further: potency means the concentration at half of the fitted maximal effect; % of control where 0% means no effect
Target sequence (Q99816 whole entry, looked up): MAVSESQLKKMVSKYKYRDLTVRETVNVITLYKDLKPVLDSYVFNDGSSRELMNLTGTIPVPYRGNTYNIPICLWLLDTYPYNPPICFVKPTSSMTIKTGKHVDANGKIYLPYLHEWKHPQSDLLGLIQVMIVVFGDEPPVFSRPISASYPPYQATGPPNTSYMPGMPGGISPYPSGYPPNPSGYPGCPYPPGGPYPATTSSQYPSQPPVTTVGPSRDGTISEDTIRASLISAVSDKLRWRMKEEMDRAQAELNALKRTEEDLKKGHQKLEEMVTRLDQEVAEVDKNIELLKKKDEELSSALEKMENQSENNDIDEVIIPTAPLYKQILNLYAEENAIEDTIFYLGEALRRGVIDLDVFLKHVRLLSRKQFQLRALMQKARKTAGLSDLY
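Fluorescence anisotropy tracks displacement of a FITC-tagged PTAP peptide (50 nM) from the Tsg101 binding domain (10 uM), following a 20 min room-temperature incubation at pH 7.5.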
Numbers without * were called inactive; ? = inconclusive; / = no result given; ! = a repeat was not active.

SMILES	TRPML1 inh	TRHR enhancer	TRPML1 agonist	TRHR ag	TSG101-PTAP inh
Cc1cc(N(C)C)c(C)cc1/C=C/c1ccnc2ccccc12	/	/	14	/	/
CCOc1cc(/C=C2\CCCc3c2nc2ccccc2c3C(=O)O)ccc1OC	-11	15	78*	151*	-1%
O=C(NCCN1CCCCC1)Nc1ccc(F)cc1F	-4	37*	0	0	-4%
O=C(CCN1C(=O)/C(=C/C=C/c2ccccc2)SC1=S)Nc1ccccn1	-9	39*	1	0	1%
Cc1nc(-c2cccc(F)c2)sc1CCNC(=O)c1ccc(F)c(F)c1	2	30*	2	-1	/
CCCCC1=NN(C(=O)c2ccco2)C(O)(C(F)(F)F)C1 (configuration not stated)	-4	36*	0	-1	1%
O=C(CC1SC(=O)N(c2ccccc2)C1=O)Nc1ccccc1 (configuration not stated)	-3	-5	0	0	-9%
O=c1oc2c3c4c(cc2c(C(F)(F)F)c1CCN1CCOCC1)CCCN4CCC3	-26	4	91*	95*	?
Cc1ccc(S(=O)(=O)N2CCN(c3nc(-c4ccnnc4)nc4ccccc34)CC2)cc1	/	/	-1	/	/
Cc1cc(C)nc(/N=C(\N)Nc2ccc(OCCC(C)C)cc2)n1	-15	-20	97*	27	-1%
O=C(/C=C/c1ccccc1)C1=C(O)C(=O)N(CCO)C1c1ccc2c(c1)OCO2 (configuration not stated)	29	36*	0	-1	0%
COc1ccc(C(=O)NNC(=O)c2ccc3ccccc3c2)cc1	-8	/	0	/	-1%
C=CC[n+]1cccc2cccc(O)c21	/	/	3	/	/
CC(O)(c1ccccc1)[N+]1(CC(=O)c2ccccc2)C=CC=C1 (configuration not stated)	/	/	0	/	/
COc1ccc(C(=O)Nc2nnc(CC(=O)N/N=C/c3ccc(O)cc3O)s2)cc1	/	3	/	52*	/
COC(=O)/C=C/c1cc(F)ccc1S(=O)(=O)Nc1ccccc1	/	/	0	/	/
FC(F)(F)c1nc(N2CCCC2)ncc1-c1nnnn1-c1ccccc1	-10	-3	52*	1	-1%
COC(=O)N/N=C/c1ccc(-c2ccccc2Cl)o1	3	0	-1	-1	1%
O=C(C[n+]1ccccc1)c1cccc([N+](=O)[O-])c1	/	/	-1	/	/
CC(=O)Nc1ccc(N(C(=O)c2ccco2)C(C(=O)NC2CCCC2)c2ccc(N3CCOCC3)cc2)cc1 (configuration not stated)	-5	35*	0	0	-3%
Cc1ccc2nc(-c3ccc(NC(=O)COC(=O)c4ccc(Br)o4)cc3)sc2c1	3	4	0	0	2%
COc1ccc(Cl)cc1NC(=O)N1CCN(C2CCCCC2)CC1	-5	36*	0	1	-1%
CCC(C)NC(=O)CN1C(=O)COc2ccc(S(=O)(=O)N3CCOCC3)cc21 (configuration not stated)	-10	30*!	-1	1	-1%
O=C(Nc1ccc(Cl)cc1Cl)[C@@H]1CC=C[C@@H]2CCN(C3CCCCC3)C(=O)[C@@H]21	/	/	-1	/	/
O=C(Nc1cc(C(F)(F)F)ccc1Cl)C(O)Cc1ccccc1 (configuration not stated)	/	2	/	-1	/
SMILES	TRPML1 inh	TRHR enhancer	TRPML1 agonist	TRHR ag	TSG101-PTAP inh
Cc1ccc2[nH]c(O)c(N=NC(=O)CCc3ccccc3)c2c1Br	3	32*	0	1	-4%
COc1ccc(OC)c(/C=C/c2ccc3ccccc3[n+]2C)c1	/	/	0	/	/
CC(=O)c1ccc(NC(=O)c2ccc3c(c2)N(Cc2cccc(Cl)c2)C(=O)c2ccccc2S3(=O)=O)cc1	5	30*	4	1	/
O=[N+]([O-])c1ccc2c(c1)C=C/C2=C/c1ccccc1	/	/	-1	/	/
Cc1nnnn1/C(=C\c1ccccc1)C(=O)OCC(=O)NC(C)(C)C	-15	33*	0	0	2%
C/C(=N\NC(=O)c1nnn(-c2nonc2N)c1-c1ccc2c(c1)OCO2)c1cccs1	4	31*	3	13	-3%
C(=N\Nc1ncnc2ccccc12)/c1ccccc1	-8	-11	-1	0	2%
Cc1ccc(Cl)cc1N1CCN(CCCNC(=O)Cn2ncc3c([nH]c4ccccc43)c2=O)CC1	-13	54*	4	0	/
CC(C)(C)OC(=O)N1CCN(/[N+]([O-])=N/Oc2ccc([N+](=O)[O-])cc2[N+](=O)[O-])CC1	-19	/	1	/	/
COc1cc2nc(N3CCOCC3)nc(NC3CC3)c2cc1OC	/	/	-1	/	/
C[N+]1(CC(=O)c2cccc([N+](=O)[O-])c2)CCOCC1	/	/	0	/	/
CCN(CC)/[N+]([O-])=N/Oc1ccc([N+](=O)[O-])cc1[N+](=O)[O-]	20	/	1	/	/
CC(C)(C)n1ncc2c(=O)n(Cc3ccc(F)cc3F)cnc21	2	/	1	/	/
O=C1CCC[C@@H]2CC(N(Cc3cc4ccccc4s3)c3ccccc3)C[C@@H]3CCN1[C@H]23 (some centres not stated)	/	/	0	/	/
O=C(C[N+]12CCCc3cccc(c31)CCC2)c1ccc2ccc3cccc4ccc1c2c34	/	/	3	/	/
COc1ccc(CCN2C(=O)c3[nH]nc(-c4ccccc4O)c3C2c2ccc(OC)cc2)cc1 (configuration not stated)	48	10	0	0	/
O=c1[nH]c2ccc(S(=O)(=O)N3CCN(S(=O)(=O)c4ccc5c(c4)OCCO5)CC3)cc2[nH]c1=O	/	4	/	-1	/
Cc1cc(C)c2nc(N(CCCN(C)C)C(=O)c3ccc4c(c3)CCCC4)sc2c1	9	33*	0	3	1%
COCCCNc1ccnc2c(Cl)cccc12	-9	37*	-1	1	3%
NC(=O)c1ccc(S(=O)(=O)N2CCSCC2)cc1	-9	-3	0	0	-2%
Cc1cc(=O)[nH]c(SCC(=O)Nc2ccc3c(c2)OCCO3)n1	16	32*	1	0	-6%
CN(c1ccc(/C=C/c2ccccc2)cc1)P1(=O)NCCCO1 (configuration not stated)	/	/	0	/	/
COc1ccc(NC(=O)c2ccc3c(c2)N(Cc2cccc(Cl)c2)C(=O)c2ccccc2S3(=O)=O)cc1Cl	-8	-2	4	0	/
Cc1ccc(C)c(N2CCN(S(=O)(=O)c3csc(C(N)=O)c3)CC2)c1	1	32*!	1	-3	-2%
CC[N+](C)(C)c1ccc(/C=C/c2ccc3ccccc3n2)cc1	/	/	0	/	/
SMILES	TRPML1 inh	TRHR enhancer	TRPML1 agonist	TRHR ag	TSG101-PTAP inh
CCOc1cc(C(=O)OCC(=O)c2cc(C)n(CC3CCCO3)c2C)ccc1OCC(=O)N1CCOCC1 (configuration not stated)	5	38*	1	2	10%
COc1ccc(OC)c2c(C)ccnc12	/	/	-1	/	/
CN(CC(=O)N1CCCC1)S(=O)(=O)c1ccc(Cl)cc1	-4	30*	0	0	-3%
CN(C)c1ccc(C=O)cc1Cl	/	/	-1	/	/
O=S(=O)(c1ccc2c(c1)OCCO2)N1CCN(S(=O)(=O)c2ccccc2F)CC1	/	7	/	1	/
Cc1ccc(-c2ccc(C3C(C#N)=C(N)Oc4n[nH]c(C)c43)o2)cc1 (configuration not stated)	-14	2	10	0	-6%
COc1cc2c(NC3CCN(C)CC3)nc(N3CCCCC3)nc2cc1OCCOCCN(C)C	/	/	0	/	/
Cc1[nH]c2ccccc2c1/C=C/c1ccnc2ccccc12	/	/	13	/	/
